Active and inactive are the calls of the source.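 The calls were made as follows, unless noted: active = visually confirmed hit in the image check and inhibition above 20%; inconclusive = visually confirmed hit but inhibition not above 20%; inactive = no visual hit in the image check.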

The nature of experiment [1]: inhibitors of TNFa-induced NFkB p65 translocation, primary screen, imaging, HUVEC, MLSMR starter and 10KST1 sets (AID 438;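 active = inhibition above 20% together with a positive visual image hit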;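 also: compound added about 3h40 before a 20 min TNFalpha stimulation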;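 as to inhibition: signal is the nuclear over cytoplasmic p65 intensity ratio per well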). Particulars: HUVEC TNFa-induced p65 nuclear translocation; cell count: measured here: nuclei count (cytotoxicity indicator), at 2.08 µM; inhibition: at 2 µM, stronger effect = higher value, 0% TNFa-plus-vehicle, 100% no-TNFa wells.
A short description of experiment [2]: inhibitors of mutant huntingtin aggregation, primary screen, imaging, exon1htt(103Q)mCFP cells, high-content imaging (AID 483;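 active = visual image review flags a hit and inhibition of aggregation exceeds 20%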;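 also: compound exposure lasted 3 days before fixation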;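 as to nuclei count: percent of the per-plate median nuclei count of sample wells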). Particulars: exon1htt(103Q)mCFP cell line, aggregate imaging, at 2 µM; inhibition of aggregation: stronger effect = higher value; nuclei count: measured here: cell count, toxicity.
The nature of experiment [3]: inhibitors of E-selectin induction by TNFa, primary screen, imaging, HUVEC, immunofluorescence, MLSMR starter and 10KST1 sets (AID 487).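 As to inhibition: signal is fraction of cell area covered by stained E-selectin grains.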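 As to nuclei count: 100% = median nuclei count of all wells on the same plate.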 The conditions noted are these: HUVEC TNFalpha-induced E-selectin immunofluorescence imaging, at 2 µM; inhibition: stronger effect = higher value; nuclei count: measured here: cell number, toxicity.
Experiment [4] concerns the target Voltage-gated potassium channel subunit beta-2 (Rattus norvegicus) (UniProt P62483). In words: KvBeta enzyme negative modulators, primary screen, biochemical, NADPH fluorescence (AID 622;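 active = fluorescence slope higher than the sample average by over 3 SD, cut at about -0.22 in these data, passing the limit was not always enough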;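 also: slope of raw intensity against log time taken from 70 to 1610 s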). The conditions noted are these: recombinant KvBeta, 4-cyanobenzaldehyde reduction, at 10 µM, stronger effect = higher value.
Experiment [5] shares this target. Put plainly: KvBeta positive modulators, primary screen, biochemical, NADPH fluorescence (AID 623;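 active = NADPH fluorescence slope more negative than the mean of all samples by about 3 SD, 99.7% confidence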;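 also: fluorescence intensity change per second fitted from 20 to 320 s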). Particulars: Recombinant KvBeta, NADPH fluorescence decrease slope, 10 min; at 10 µM; stronger effect = lower value.
Experiment [6] concerns the target Alpha-2C adrenergic receptor (Homo sapiens) (UniProt P18825). Put plainly: modulators of alpha2C/GIRK thallium flux, primary screen, cell-based, HEK293 alpha2C/GIRK1/2 (AID 624;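 active = fluorescence slope after compound addition differing from the mean of all screened samples at 99.7% confidence, in either direction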;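 also: slope of fluorescence ratio to pre-addition baseline per second over 15 to 24 s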). The conditions noted are these: thallium flux BTC fluorescence, at 10 µM, actives lie on both sides.
A short description of experiment [7]: inhibitors of Sendai virus-induced IRF3 signaling, primary screen, TLR/RLR signaling modifier project, cell-based, Sendai virus stimulus, luciferase, 10K MLSCN set (AID 602276;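 active = inhibition at or above 50% at 10 µM; inactive = inhibition below 50%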;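 also: firefly luciferase from ISG56 promoter only with Renilla not read in this screen; 0% = Sendai virus plus DMSO and 100% = medium plus DMSO without virus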). Particulars: HEK293 RL24 IRF3 luciferase reporter, at 10 µM, stronger effect = higher value. (In general: In a reporter assay the amount or activity of a reporter protein is the signal.)
Experiment [8] is described as follows: inhibitors of poly I:C-induced TLR3 signaling, primary screen, cell-based, poly I:C stimulus, luciferase, 10K MLSCN set (AID 602277;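 active = inhibition of the reporter signal at or above 50%; inactive = inhibition below 50%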). The conditions noted are these: HEK293-TLR3 RL24 IRF3 luciferase reporter, at 10 µM, stronger effect = higher value.

Voltage-gated potassium channel subunit beta-2 (Rattus norvegicus), sequence (P62483 whole entry, looked up): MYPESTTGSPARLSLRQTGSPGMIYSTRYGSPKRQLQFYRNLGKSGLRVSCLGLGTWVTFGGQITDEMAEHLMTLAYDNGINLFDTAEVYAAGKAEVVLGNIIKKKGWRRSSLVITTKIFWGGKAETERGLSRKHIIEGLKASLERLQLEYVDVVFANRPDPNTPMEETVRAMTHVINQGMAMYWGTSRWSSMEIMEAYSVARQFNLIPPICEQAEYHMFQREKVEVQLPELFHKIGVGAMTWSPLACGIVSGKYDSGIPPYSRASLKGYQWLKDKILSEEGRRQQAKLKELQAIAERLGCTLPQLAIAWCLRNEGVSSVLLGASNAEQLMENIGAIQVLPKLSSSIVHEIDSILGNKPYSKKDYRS
Alpha-2C adrenergic receptor (Homo sapiens), sequence (P18825 whole entry, looked up): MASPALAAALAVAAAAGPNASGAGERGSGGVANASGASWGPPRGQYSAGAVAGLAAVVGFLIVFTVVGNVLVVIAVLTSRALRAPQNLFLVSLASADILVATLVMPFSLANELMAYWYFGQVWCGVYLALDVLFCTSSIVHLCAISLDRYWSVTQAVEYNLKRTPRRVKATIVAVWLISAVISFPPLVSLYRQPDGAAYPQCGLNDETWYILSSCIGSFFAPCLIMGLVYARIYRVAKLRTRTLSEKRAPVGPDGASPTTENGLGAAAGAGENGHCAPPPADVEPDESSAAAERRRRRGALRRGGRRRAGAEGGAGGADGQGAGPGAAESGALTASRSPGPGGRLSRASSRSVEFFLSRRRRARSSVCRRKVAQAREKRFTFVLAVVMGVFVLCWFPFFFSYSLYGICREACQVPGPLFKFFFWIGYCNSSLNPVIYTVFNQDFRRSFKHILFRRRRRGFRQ

For the compound `CC1CCCN(C(=O)c2cc(F)c(F)cc2Cl)C1` (stereo not drawn), the cell count in experiment [1] is 888. The inhibition (as a rule, the change of the read-out against control, counted positive when it falls) in experiment [1] was -1.3% (inactive); in experiment [3], -25.2% (inactive); in experiment [7] it was 2.92% (inactive); in experiment [8], 7.68% (inactive). Further, the inhibition of aggregation in experiment [2] was 39.2% (inactive). For the same compound, the nuclei count in experiment [2] came out at 88.6%; in experiment [3] it was 94%. Besides, the fluorescence slope in experiment [4] is -0.617 (inactive). Further, in experiment [5], the NADPH fluorescence slope was -3.8e-05 (inactive). Further, the slope in experiment [6] was 0.00409 (inactive).

As to `C=CCn1c(SCc2cccc(C#N)c2)nnc1-c1ccccc1O`, in experiment [1], the cell count amounted to 658. Besides, the inhibition in experiment [1] was -2.3% (inactive); in experiment [3] it was -18.9% (inactive); in experiment [7], 27.6% (inactive); in experiment [8], 46% (inactive). In addition, the inhibition of aggregation in experiment [2] is 5.6% (inactive). In addition, the values for the nuclei count in experiment [2] and in experiment [3] were 102% and 110%, respectively. Further, the fluorescence slope in experiment [4] was -0.574 (inactive). In addition, the NADPH fluorescence slope in experiment [5] was 1.6e-05 (inactive). Moreover, the slope in experiment [6] is 0.00698 (inactive).

As for `COc1cccc(-c2cc(C(=O)NCc3ccc(Cl)cc3)no2)c1`, the cell count in experiment [1] came to 475. For the same compound, the inhibition in experiment [1] is -3.9% (inactive); in experiment [3], 13.3% (inactive); in experiment [7], 46% (inactive); in experiment [8], -11.6% (inactive). In experiment [2], the inhibition of aggregation was -3.3% (inactive). For the same compound, the nuclei count amounted to 103% in experiment [2] and 95.6% in experiment [3]. In experiment [4], the fluorescence slope was -0.474 (inactive). Also, the NADPH fluorescence slope in experiment [5] was 1.7e-05 (inactive). Further, the slope in experiment [6] is 0.00826 (inactive).

For `Cc1nnc(SCc2ccccc2)n1N`, the cell count in experiment [1] was 465. The inhibition was 2.9% (inactive) in experiment [1], -16.8% (inactive) in experiment [3], 16.3% (inactive) in experiment [7] and 16.6% (inactive) in experiment [8]. The inhibition of aggregation in experiment [2] is -11.7% (inactive). Moreover, the nuclei count came out at 101% in experiment [2] and 119% in experiment [3]. In experiment [4], the fluorescence slope was -0.494 (inactive). For the same compound, in experiment [5], the NADPH fluorescence slope is -4.1e-05 (inactive). Moreover, the slope in experiment [6] was 0.00525 (inactive).

On to `Cc1c(C)n(C)c2ccc(C(=O)NCc3cccs3)cc12`, for which the cell count in experiment [1] is 461. Moreover, the inhibition in experiment [1] was -9.2% (inactive); in experiment [3] it was 11.8% (inactive); in experiment [7], -5.31% (inactive); in experiment [8] it was -32.8% (inactive). In addition, the inhibition of aggregation in experiment [2] is 19.4% (inactive). Further, the nuclei count came to 83.8% in experiment [2] and 93.5% in experiment [3]. In experiment [4], the fluorescence slope was -0.505 (inactive). Moreover, in experiment [5], the NADPH fluorescence slope was -3e-05 (inactive). In experiment [6], the slope was 0.00486 (inactive).

As for `CC12CN3CC(C)(CN(C1)C3c1ccc(Cl)cc1Cl)C2=O` (stereo not drawn), in experiment [1], the cell count came out at 849. Besides, the inhibition is -4.6% (inactive) in experiment [1], -21.6% (inactive) in experiment [3], 1.89% (inactive) in experiment [7] and 28.2% (inactive) in experiment [8]. For the same compound, the inhibition of aggregation in experiment [2] was -26.4% (inactive). Also, the values for the nuclei count in experiment [2] and in experiment [3] were 123% and 121%, respectively. Also, in experiment [4], the fluorescence slope is -0.557 (inactive). In experiment [5], the NADPH fluorescence slope was -1.9e-05 (inactive). For the same compound, in experiment [6], the slope is 0.00699 (inactive).

As to `Cn1c(C(=O)OCC(=O)NCC2CCCO2)cc2sccc21` (stereo not drawn), the cell count in experiment [1] was found to be 497. For the same compound, the inhibition is -1% (inactive) in experiment [1], -79% (inactive) in experiment [3], 13.3% (inactive) in experiment [7] and 13.1% (inactive) in experiment [8]. In addition, in experiment [2], the inhibition of aggregation is -7.3% (inactive). The nuclei count stood at 108% in experiment [2] and 107% in experiment [3]. In experiment [4], the fluorescence slope is -0.451 (inactive). Also, in experiment [5], the NADPH fluorescence slope was 9.3e-06 (inactive). In addition, the slope in experiment [6] is 0.00457 (inactive).

As for `N#CC(C(=O)NCCc1ccccc1)c1nc2ccccc2nc1N1CCOCC1` (stereo not drawn), in experiment [1], the cell count stood at 389. In addition, the inhibition in experiment [1] is 5.7% (inactive); in experiment [3], -176% (inactive); in experiment [7], -27.6% (inactive); in experiment [8] it was -40.4% (inactive). The inhibition of aggregation in experiment [2] is -43.6% (inactive). Also, the figures for the nuclei count in experiment [2] and in experiment [3] were 103% and 118%, respectively. The fluorescence slope in experiment [4] is -0.401 (inactive). In experiment [5], the NADPH fluorescence slope is -2e-05 (inactive). The slope in experiment [6] was 0.00348 (inactive).

`CCOc1ccccc1C(=O)Nc1nnc(CC)s1`: the cell count in experiment [1] worked out at 537. Further, the inhibition is -12% (inactive) in experiment [1], -6.2% (inactive) in experiment [3], -6.19% (inactive) in experiment [7] and -13.4% (inactive) in experiment [8]. Also, the inhibition of aggregation in experiment [2] was 12.2% (inactive). For the same compound, the nuclei count is 59.9% in experiment [2] and 88% in experiment [3]. The fluorescence slope in experiment [4] is -0.428 (inactive). The NADPH fluorescence slope in experiment [5] is -2.5e-05 (inactive). Also, in experiment [6], the slope was 0.00564 (inactive).

As for `Cc1cccn2c(=O)c3cc(C(=O)NC4CCCC4)c(=N)n(C4CCCC4)c3nc12`, the cell count in experiment [1] stood at 786. The inhibition was 2.4% (inactive) in experiment [1], -189% (inactive) in experiment [3], 17.5% (inactive) in experiment [7] and 32.7% (inactive) in experiment [8]. For the same compound, the inhibition of aggregation in experiment [2] was -58% (inactive). Also, the nuclei count was found to be 107% in experiment [2] and 126% in experiment [3]. For the same compound, the fluorescence slope in experiment [4] was -0.0946 (inactive). Moreover, the NADPH fluorescence slope in experiment [5] was -1.1e-05 (inactive). The slope in experiment [6] was 0.00161 (inactive).

`COC(=O)C1CCN(C(=O)c2sc3nc(-c4ccc(F)cc4)cn3c2C)CC1`: in experiment [1], the cell count was 654. Moreover, the inhibition was -6.1% (inactive) in experiment [1], -65.8% (inactive) in experiment [3], 10.2% (inactive) in experiment [7] and 3.27% (inactive) in experiment [8]. Besides, the inhibition of aggregation in experiment [2] was -14.7% (inactive). Besides, the results for the nuclei count in experiment [2] and in experiment [3] were 105% and 120%, respectively. In addition, the fluorescence slope in experiment [4] was -0.487 (inactive). For the same compound, the NADPH fluorescence slope in experiment [5] is -4.6e-05 (inactive). For the same compound, the slope in experiment [6] was 0.00421 (inactive).

`COc1ccc(N2C(=O)CC(N3CCN(c4ccccc4F)CC3)C2=O)cc1` (stereo not drawn): the cell count in experiment [1] was determined as 698. Besides, the inhibition in experiment [1] was -8.7% (inactive); in experiment [3] it was 32.2% (inactive); in experiment [7] it was 6.58% (inactive); in experiment [8], 10.1% (inactive). The inhibition of aggregation in experiment [2] is -1.9% (inactive). For the same compound, the results for the nuclei count in experiment [2] and in experiment [3] were 108% and 84.3%, respectively. The fluorescence slope in experiment [4] was -0.538 (inactive). The NADPH fluorescence slope in experiment [5] was -2.3e-05 (inactive). For the same compound, in experiment [6], the slope is 0.00511 (inactive).

On to `O=C(CN1C(=O)CSC1=O)N1CCc2ccccc2C1`, for which the cell count in experiment [1] worked out at 324. Moreover, the inhibition was 4.8% (inactive) in experiment [1], 0.8% (inactive) in experiment [3], 6.34% (inactive) in experiment [7] and 31% (inactive) in experiment [8]. For the same compound, in experiment [2], the inhibition of aggregation was 14% (inactive). Also, the nuclei count in experiment [2] worked out at 101%; in experiment [3], 107%. In addition, the fluorescence slope in experiment [4] is -0.423 (inactive). Further, the NADPH fluorescence slope in experiment [5] was -5.1e-05 (inactive). The slope in experiment [6] was 0.00367 (inactive).

For the origin of these results see PubChem BioAssay.
